Test results taken from ChEMBL document CHEMBL2218924, “A broad activity screen in support of a chemogenomic map for kinase signalling research and drug discovery” (Biochem J, 2013).

The compounds below were run against Calcium/calmodulin-dependent protein kinase type II subunit delta (Homo sapiens) (UniProt Q13557). Conditions: at 10 µM.
Calcium/calmodulin-dependent protein kinase type II subunit delta (Homo sapiens), sequence (Q13557 whole entry): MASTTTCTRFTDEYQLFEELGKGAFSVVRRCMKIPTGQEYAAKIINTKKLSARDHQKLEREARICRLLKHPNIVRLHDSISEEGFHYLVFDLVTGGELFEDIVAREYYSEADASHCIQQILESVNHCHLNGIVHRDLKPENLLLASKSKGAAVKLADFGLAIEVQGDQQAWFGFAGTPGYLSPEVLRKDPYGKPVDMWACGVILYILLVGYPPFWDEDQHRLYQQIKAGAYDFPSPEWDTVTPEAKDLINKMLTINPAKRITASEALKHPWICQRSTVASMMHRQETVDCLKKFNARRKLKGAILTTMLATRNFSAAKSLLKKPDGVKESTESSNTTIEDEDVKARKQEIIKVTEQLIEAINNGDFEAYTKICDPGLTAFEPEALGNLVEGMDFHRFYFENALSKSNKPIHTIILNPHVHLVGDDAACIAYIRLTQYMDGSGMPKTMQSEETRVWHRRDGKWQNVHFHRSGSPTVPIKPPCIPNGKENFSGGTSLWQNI

Compared with `O=C1NC(=O)c2c1c1c3ccccc3[nH]c1c1[nH]c3cc(Br)ccc3c21`, `O=C1Nc2cc(Br)ccc2/C1=C1/Nc2ccccc2/C1=N\O` is lower in residual activity: 18% for the first, 2% for the second.

Compared with `NC(=O)c1ccc2[nH]c(-c3ccc(Oc4ccc(Cl)cc4)cc3)nc2c1`, `Oc1ccc(-c2nc(-c3ccc(F)cc3)c(-c3ccncc3)[nH]2)cc1` is higher in residual activity: 61% for the first, 76% for the second.

Going from `Cc1cncc2cccc(S(=O)(=O)N3CCCN(C(=O)CN)C[C@H]3C)c12` to `CC(=O)c1ccc(N2CCOCC2)cc1O`, the residual activity rises from 60% to 86%.

Compared with `CCN(CC)CCCCN1c2ccccc2Oc2ccc(Cl)cc21`, `Cn1nc2c3c(cccc31)C(=O)c1ccccc1-2` is lower in residual activity: 112% for the first, 36% for the second.

First: COc1ccc(CNc2nc(N(CCO)CCO)nc3c2ncn3C(C)C)cc1
Second: CC(C)n1cnc2c(NCc3ccccc3)nc(NCCCO)nc21
The residual activity of the first is lower: 54% for the first, 58% for the second.

Compared with `Cc1ccc(S(=O)(=O)/C=C/C#N)cc1`, `Cc1ccc(NC2=CC(=O)c3sc(C)nc3C2=O)cc1` is lower in residual activity: 107% for the first, 98% for the second.

Compared with `CO[C@H]1C[C@@H]2CC[C@@H](C)[C@@](O)(O2)C(=O)C(=O)N2CCCC[C@H]2C(=O)O[C@H]([C@H](C)C[C@@H]2CC[C@@H](O)[C@H](OC)C2)CC(=O)[C@H](C)/C=C(\C)[C@@H](O)[C@@H](OC)C(=O)[C@H](C)C[C@H](C)/C=C/C=C/C=C/1C`, `CO[C@H]1[C@@H](OC)C[C@H](C)[C@@H](OC)C2=CC(=O)C=C(NC(=O)/C(C)=C/C=C/[C@H](OC)[C@@H](OC(N)=O)/C(C)=C/[C@@H]1C)C2=O` is higher in residual activity: 99% for the first, 110% for the second.

First: CC[n+]1c(/C=C/N(C)c2ccccc2)n(-c2ccccc2)c2ccc(-c3nc4ccccc4s3)cc21
Second: CO[C@@H]1[C@H](N(C)C(=O)c2ccccc2)C[C@H]2O[C@]1(C)n1c3ccccc3c3c4c(c5c6ccccc6n2c5c31)C(=O)NC4
The residual activity of the first is higher: 78% for the first, 1% for the second.

Going from `Nc1n[nH]c2nnc(-c3c(-c4ccccc4)nn4ccccc34)cc12` to `Nc1cccc(-c2cc3c(Oc4cccc(O)c4)ncnc3[nH]2)c1`, the residual activity falls from 93% to 10%.

Going from `CCOc1cc2ncnc(Nc3cccc(Br)c3)c2cc1OCC` to `CNc1cc2c(Nc3cccc(Br)c3)ncnc2cn1`, the residual activity rises from 38% to 42%.

Compared with `N#Cc1cnc2cnc(NCc3cccnc3)cc2c1Nc1ccc(F)c(Cl)c1`, `COc1cc2ncnc(Nc3ccc(Oc4ccccc4)cc3)c2cc1OC` is higher in residual activity: 0% for the first, 111% for the second.

Compared with `Ic1cccc(CSc2nnc(-c3ccncc3)o2)c1`, `COc1cccc(-c2cc(=O)c3ccccc3o2)c1N` is higher in residual activity: 65% for the first, 99% for the second.

Going from `O=C1NC(=O)/C(=C/c2ccc3c(c2)OC(F)(F)O3)S1` to `O=C1NC(=O)/C(=C\c2ccc3nccnc3c2)S1`, the residual activity falls from 82% to 28%.

Compared with `O=C(Nc1cccc(Nc2cc(Nc3cccc(C(F)(F)F)c3)ncn2)c1)C1CC1`, `COc1cc2ncnc(N3CCN(C(=O)Nc4ccc(Oc5ccccc5)cc4)CC3)c2cc1OC` is higher in residual activity: 67% for the first, 93% for the second.

First: COc1ccc(OC)c2c(=S)c3ccccc3[nH]c12
Second: COc1cc2ncnc(Nc3ccc(O)c(Br)c3)c2cc1OC
The residual activity of the first is higher: 62% for the first, 28% for the second.

Going from `Nc1ccc2ncnc(NCCc3ccc(Oc4ccccc4)cc3)c2c1` to `N#C/C(=C(\N)Sc1ccc(N)cc1)c1ccccc1C(F)(F)F`, the residual activity rises from 14% to 47%.

Going from `CN(C)c1ccc(/C=C2\C(=O)Nc3ccccc32)cc1` to `Nc1nc(Nc2ccc(S(N)(=O)=O)cc2)nn1C(=S)Nc1c(F)cccc1F`, the residual activity falls from 35% to 0%.

Work on `Cc1nc2cc3nc(-c4cccs4)cnc3cc2n1C` yielded a residual activity of 85%.

What follows are compounds tested against T1, Calcium/calmodulin-dependent protein kinase type IV (Homo sapiens) (UniProt Q16566). Conditions: at 1 µM.
T1 sequence (whole entry): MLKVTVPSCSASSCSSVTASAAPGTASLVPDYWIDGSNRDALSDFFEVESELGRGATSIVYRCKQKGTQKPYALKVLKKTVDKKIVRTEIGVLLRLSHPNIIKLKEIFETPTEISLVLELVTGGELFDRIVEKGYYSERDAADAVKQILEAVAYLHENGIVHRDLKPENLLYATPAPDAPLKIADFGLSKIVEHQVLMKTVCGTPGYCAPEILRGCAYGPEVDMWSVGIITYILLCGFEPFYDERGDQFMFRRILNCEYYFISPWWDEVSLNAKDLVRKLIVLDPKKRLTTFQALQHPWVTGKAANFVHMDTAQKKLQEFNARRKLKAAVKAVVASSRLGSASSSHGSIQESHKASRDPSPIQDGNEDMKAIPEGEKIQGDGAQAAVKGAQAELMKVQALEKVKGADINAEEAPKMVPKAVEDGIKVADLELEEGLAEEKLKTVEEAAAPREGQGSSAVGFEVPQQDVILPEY

First: O=C1NC(=O)c2c1c1c3ccccc3[nH]c1c1[nH]c3cc(Br)ccc3c21
Second: O=C1Nc2cc(Br)ccc2/C1=C1/Nc2ccccc2/C1=N\O
The residual activity of the first is higher: 103% for the first, 59% for the second.

Going from `NC(=O)c1ccc2[nH]c(-c3ccc(Oc4ccc(Cl)cc4)cc3)nc2c1` to `Oc1ccc(-c2nc(-c3ccc(F)cc3)c(-c3ccncc3)[nH]2)cc1`, the residual activity rises from 108% to 115%.

Compared with `Cc1cncc2cccc(S(=O)(=O)N3CCCN(C(=O)CN)C[C@H]3C)c12`, `CC(=O)c1ccc(N2CCOCC2)cc1O` is higher in residual activity: 91% for the first, 97% for the second.

Going from `CCN(CC)CCCCN1c2ccccc2Oc2ccc(Cl)cc21` to `Cn1nc2c3c(cccc31)C(=O)c1ccccc1-2`, the residual activity falls from 126% to 96%.

Compared with `COc1ccc(CNc2nc(N(CCO)CCO)nc3c2ncn3C(C)C)cc1`, `CC(C)n1cnc2c(NCc3ccccc3)nc(NCCCO)nc21` is lower in residual activity: 113% for the first, 112% for the second.

First: Cc1ccc(S(=O)(=O)/C=C/C#N)cc1
Second: Cc1ccc(NC2=CC(=O)c3sc(C)nc3C2=O)cc1
The residual activity of the first is lower: 108% for the first, 113% for the second.

Compared with `CO[C@H]1C[C@@H]2CC[C@@H](C)[C@@](O)(O2)C(=O)C(=O)N2CCCC[C@H]2C(=O)O[C@H]([C@H](C)C[C@@H]2CC[C@@H](O)[C@H](OC)C2)CC(=O)[C@H](C)/C=C(\C)[C@@H](O)[C@@H](OC)C(=O)[C@H](C)C[C@H](C)/C=C/C=C/C=C/1C`, `CO[C@H]1[C@@H](OC)C[C@H](C)[C@@H](OC)C2=CC(=O)C=C(NC(=O)/C(C)=C/C=C/[C@H](OC)[C@@H](OC(N)=O)/C(C)=C/[C@@H]1C)C2=O` is lower in residual activity: 131% for the first, 89% for the second.

First: CC[n+]1c(/C=C/N(C)c2ccccc2)n(-c2ccccc2)c2ccc(-c3nc4ccccc4s3)cc21
Second: CO[C@@H]1[C@H](N(C)C(=O)c2ccccc2)C[C@H]2O[C@]1(C)n1c3ccccc3c3c4c(c5c6ccccc6n2c5c31)C(=O)NC4
The residual activity of the first is higher: 124% for the first, 98% for the second.

First: Nc1n[nH]c2nnc(-c3c(-c4ccccc4)nn4ccccc34)cc12
Second: COc1cccc(-c2cc(=O)c3ccccc3o2)c1N
The residual activity of the first is lower: 95% for the first, 108% for the second.

Going from `CCOc1cc2ncnc(Nc3cccc(Br)c3)c2cc1OCC` to `CNc1cc2c(Nc3cccc(Br)c3)ncnc2cn1`, the residual activity rises from 97% to 110%.

Compared with `N#Cc1cnc2cnc(NCc3cccnc3)cc2c1Nc1ccc(F)c(Cl)c1`, `COc1cc2ncnc(Nc3ccc(Oc4ccccc4)cc3)c2cc1OC` is higher in residual activity: 98% for the first, 103% for the second.

Compared with `Ic1cccc(CSc2nnc(-c3ccncc3)o2)c1`, `Nc1ccc2ncnc(NCCc3ccc(Oc4ccccc4)cc3)c2c1` is higher in residual activity: 106% for the first, 108% for the second.

Going from `O=C1NC(=O)/C(=C/c2ccc3c(c2)OC(F)(F)O3)S1` to `O=C1NC(=O)/C(=C\c2ccc3nccnc3c2)S1`, the residual activity rises from 99% to 109%.

Going from `O=C(Nc1cccc(Nc2cc(Nc3cccc(C(F)(F)F)c3)ncn2)c1)C1CC1` to `COc1cc2ncnc(N3CCN(C(=O)Nc4ccc(Oc5ccccc5)cc4)CC3)c2cc1OC`, the residual activity rises from 116% to 122%.

Compared with `COc1ccc(OC)c2c(=S)c3ccccc3[nH]c12`, `COc1cc2ncnc(Nc3ccc(O)c(Br)c3)c2cc1OC` is higher in residual activity: 100% for the first, 122% for the second.

First: CN(C)c1ccc(/C=C2\C(=O)Nc3ccccc32)cc1
Second: N#C/C(=C(\N)Sc1ccc(N)cc1)c1ccccc1C(F)(F)F
The residual activity of the first is lower: 87% for the first, 107% for the second.

`Cc1nc2cc3nc(-c4cccs4)cnc3cc2n1C` gave a residual activity of 129%.
